Source: PubChem
This is a sample that favours compounds with a hit; in the whole collection about 9.4% have one here.
SARS PLpro yeast – qHTS of Yeast-based Assay for SARS-CoV PLP; S. cerevisiae expressing SARS-CoV PLpro, growth rescue; 330,000 compounds, 0.19% hits; Potency, µM (highest dose often 32.9 µM), most hits filed as activators; AID 485353, 2010; calls by dose curve; further: nearly all actives have a fitted effect of over 55% in size
Pf growth 48h – Primary qHTS for delayed death inhibitors of the malarial parasite plastid, 48 hour incubation | P. falciparum luciferase growth in erythrocytes, 48 h | 310,000 compounds, 5.9% hits | Potency, µM (doses to about 28.7 µM), usual class: inhibitors
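Here the parasites carry a stable luciferase gene and grow inside erythrocytes in Albumax-based RPMI medium with compound for one erythrocytic cycle. Activity is scored as loss of luminescent signal.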
AMA1-RON2 inh – qHTS for Inhibitors of AMA1-RON; Towards Development of Antimalarial Drug Lead: Primary Screen; Potency, µM (top dose mostly 58.2 µM), hits mostly inhibitors; AlphaScreen AMA1-biotinylated RON2 peptide binding; Plasmodium falciparum AMA1 (3D7) - RON2 peptide interaction; 360,000 compounds, 0.2% hits; further: nearly all actives have a fitted effect of over 45% in size
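AMA1 (3D7) with his tag at 25 nM final met compounds first, then biotinylated RON2 peptide at 25 nM; detection used donor plus acceptor beads, 10 µg/mL apiece, read by AlphaScreen after 30 min at room temperature.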
Pf growth 96h – Primary qHTS for delayed death inhibitors of the malarial parasite plastid, 96 hour incubation | Potency, µM (series often up to 28.7 µM), most hits filed as inhibitors | 320,000 compounds, 6.9% hits | P. falciparum luciferase reporter growth, 96 h | AID 504834, 2011
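Cell-based qHTS: luciferase-tagged P. falciparum in erythrocytes (2% hematocrit, 0.05% parasitemia final) incubated with compounds for 96 hours, 37 C, 5% CO2; luciferase detection reagent then added and luminescence measured.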
Large screens that a line does not name were inactive. Unless noted, the call rests on the fitted dose curve; in most records, active means well fitted curve in the direction sought with a large enough effect; inconclusive means small, poorly fitted or top-dose-only effect, or another doubt; inactive means no such curve, though single readings can be large; an effect the other way counts as inactive or inconclusive.

CCOc1cc(CNc2ccccc2)cc(Br)c1OCc1ccccc1F	SARS PLpro yeast inconclusive, Pf growth 48h inconclusive (no result: Pf growth 96h)
CCCC(c1nnnn1Cc1ccco1)N1CCN(c2cc(Cl)ccc2C)CC1 (configuration not stated)	Pf growth 48h 10µM, AMA1-RON2 inh inconclusive
CCOc1ccc(C(=O)C[n+]2cccc3cc(C)ccc32)cc1	Pf growth 48h 8.28µM
Cc1ccccc1C(=O)Nc1ccnn1C1CCN(CCCc2ccccc2)CC1	Pf growth 48h inconclusive, Pf growth 96h 15µM
COc1ccccc1-c1cccc(-c2nc(C(=O)N3CCCCC3)cc3c2[C@H](CCO)N(S(=O)C(C)(C)C)C3)c1 (some centres not stated)	none (no result: SARS PLpro yeast, Pf growth 48h, Pf growth 96h)
CCOC(=O)C1(CCOc2ccccc2)CCN(Cc2ccc(-n3cccn3)cc2)CC1	Pf growth 48h 15µM, Pf growth 96h inconclusive
COc1cccc(NC(=O)CN(C)C(=O)CCSc2ccc(C)cc2)c1	Pf growth 48h 10µM
COC(=O)C1=C(C)NC2=C(C(=O)CC(C)(C)C2)C1c1ccccn1 (configuration not stated)	Pf growth 96h 9.3µM
CCCCNC(=O)OC(C)CNC(=O)Oc1cccc(C)c1 (configuration not stated)	none (no result: Pf growth 96h)
CN(C(=O)c1ccc2c(c1)C(=O)N(CCC1=CCCCC1)C2=O)C1CCCCC1	Pf growth 96h 10µM (no result: Pf growth 48h)
CN(CC(=O)Nc1ccccc1Br)C(=O)c1ccccc1Cc1ccccc1	Pf growth 48h inconclusive
O=C(COC(=O)COc1ccc(Cl)cc1)NCc1ccc2c(c1)OCO2	none (no result: Pf growth 48h, Pf growth 96h)
O=c1c2ccccc2ncn1-c1ccccc1C(F)(F)F	none
COc1ccccc1-n1c(SC(C)C(=O)NCC2CCCO2)nc2cc(Cl)ccc2c1=O (configuration not stated)	Pf growth 48h 13µM, Pf growth 96h inconclusive
COc1ccc(CCNC(=O)Cn2cnc3c(cnn3C(C)(C)C)c2=O)cc1OC	Pf growth 96h 10µM
CN(C)c1ccc(-c2noc(C3CCN(S(=O)(=O)c4cccc(Cl)c4)CC3)n2)cc1	Pf growth 48h inconclusive, Pf growth 96h 0.19µM
Cc1ccc(S(=O)(=O)NC2(C(=O)O)CCCCC2)cc1	none (no result: Pf growth 96h)
COc1ncc(-c2c(-c3ccccc3OC)sc3ccccc23)cn1	none (no result: SARS PLpro yeast, Pf growth 48h, Pf growth 96h)
Cc1ccc(S(=O)(=O)CCC(=O)Nc2nc(-c3ccccn3)cs2)cc1	Pf growth 48h 13.1µM, Pf growth 96h 10.4µM
CC1=NCCN1CCNC(=O)Nc1ccc(F)cc1	Pf growth 96h 0.415µM
O=C(NCC1CCCO1)C(c1cccs1)N(Cc1ccccc1Cl)C(=O)c1ccc(-c2ccccc2)[nH]1 (configuration not stated)	Pf growth 48h 5.2µM
O=C(N/N=C/c1ccc(O)cc1)c1nc(-c2ccccc2)n(-c2ccccc2)n1	none
CCOc1ccc2c(c1)C(C)=CC(C)(C)N2C(=O)Nc1ccccc1F	Pf growth 96h 9.3µM
CCNC(=S)N/N=C(\C)c1cc2ccccc2o1	Pf growth 48h inconclusive, Pf growth 96h inconclusive
O=c1c(C=NCCCn2ccnc2)c(-c2ccccc2)[nH]n1-c1nc2ccccc2s1	Pf growth 48h 10µM (no result: Pf growth 96h)
CCCOc1ccc(C(=O)OCC(=O)NCCc2ccc(OCC)c(OCC)c2)cc1OC	Pf growth 48h inconclusive, Pf growth 96h 13µM
Cc1[nH][nH]c(=O)c1C(c1ccc(-c2ccccc2C(=O)O)o1)c1c(C)[nH][nH]c1=O	none
CCOc1ccc(N2C(=O)CC(S/C(N)=N/N=C/c3cccs3)C2=O)cc1 (configuration not stated)	none
NC(=O)c1cc2ccccc2o/c1=N\NC(=O)c1ccco1	none
CC(C(=O)Nc1ccc(S(=O)(=O)N2CCCC2)cc1)N1CCc2ccccc2C1 (configuration not stated)	Pf growth 48h 12µM, AMA1-RON2 inh inconclusive, Pf growth 96h inconclusive
CCc1cc2c(nc1CC)CCN(CC/C(C)=N/O[C@@H](C)c1cc(-c3c(C)cc(C)cc3C)no1)C2	Pf growth 48h inconclusive, Pf growth 96h 7.38µM (no result: AMA1-RON2 inh)
O=C(CSc1nc2ccc(Nc3nc(N4CCCC4)nc(N4CCCC4)n3)cc2s1)NCc1ccco1	Pf growth 48h 12µM, Pf growth 96h inconclusive
O=C(NCc1ccccc1)NC1CC2CCC(C1)N2Cc1ccco1 (configuration not stated)	none
Cc1cc(NC(=O)c2ccc(COc3ccccc3Cl)o2)no1	none
Oc1ccc(C(c2nnnn2C2CCCC2)N2CCc3ccccc3C2)cc1 (configuration not stated)	Pf growth 48h inconclusive (no result: Pf growth 96h)
C/C(CC(C)(C)C1CCCCC1)=N\NC(N)=S	Pf growth 96h 2.94µM (no result: Pf growth 48h)
O=C(CSc1nc2ccccc2c(=O)n1CC1CCCO1)NCC1CCCO1 (configuration not stated)	Pf growth 96h 5.2µM
CCCCOc1ccc(CCC(=O)N/N=C/c2ccco2)cc1	Pf growth 48h inconclusive
COc1ccc(Nc2nc(CC(C)=O)ns2)cc1	Pf growth 96h 2.62µM
CSCCC(NC(=O)c1ccco1)C(=O)OCC(=O)N1c2ccccc2NC(=O)C1(C)C (configuration not stated)	none
Cc1cccc(Oc2nc(-c3ccncc3)nc3ccccc23)c1	Pf growth 48h 1.7µM, Pf growth 96h 1.5µM
CCOc1ccc2nc(SCC(=O)Nc3ccc(S(=O)(=O)N4CCCC4)cc3)c(C)cc2c1	Pf growth 48h inconclusive, Pf growth 96h inconclusive
COc1ccccc1-c1n[nH]c(=S)n1-c1ccccc1	Pf growth 96h 13µM
CCNC(=O)NC1(C(=O)Nc2ccc3c(c2)CCC3)CCCCC1	Pf growth 96h 2.9µM
O=C(NCCN1CCOCC1)C(=O)NCC1OCCCN1S(=O)(=O)c1ccc(F)cc1 (configuration not stated)	Pf growth 96h inconclusive
COc1ccc(NC(=S)NC(NC(=O)c2cccc(C)c2)C(Cl)(Cl)Cl)c([N+](=O)[O-])c1 (configuration not stated)	Pf growth 48h 3.3µM
COc1cccc([C@@H]2CC=C(C(=O)O)[C@H](c3cccc(Cl)c3)N2S(=O)(=O)c2ccc(C)cc2)c1	Pf growth 48h inconclusive, Pf growth 96h 12µM
CCOC(=O)c1cc(C#N)c(N)nc1C	none
COc1ccc(-c2c[n+]3c(n2-c2ccccc2)CCCCC3)cc1	Pf growth 48h 1.04µM, Pf growth 96h inconclusive
CC(=O)OCC(=O)Nc1ccc(N=Nc2ccccc2)cc1	none
COCc1cc(=O)n2[nH]c(-c3ccsc3-n3c(C)ccc3C)cc2n1	none (no result: Pf growth 48h)
Cc1cc(NC(=O)C2CC(c3ccc(F)cc3)=NO2)no1 (configuration not stated)	Pf growth 96h 5.2µM (no result: Pf growth 48h)
CCC(C)(C)n1nnnc1C(c1ccc2ncccc2c1)N1CCN(c2ccc(O)cc2)CC1 (configuration not stated)	Pf growth 48h inconclusive, Pf growth 96h inconclusive
